Screening results (PubChem BioAssay)
An excerpt weighted towards active compounds, which were near 2.4% of everything screened.
Pol kappa inh-1: DNA polymerase kappa (human) inhibition; AID 588579; purified Pol kappa, fluorescent DNA synthesis assay, 10 min; Q9UBT6; Potency, µM (doses to about 107 µM), for inactives: at the highest dose activity, negative = inhibition, most hits filed as inhibitors; hit rate 0.53% among 400,000; note: potency is the fitted concentration of half-maximal effect; % is set by controls: 0 for no effect and ±100 for the full control effect
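10 nM Pol kappa preincubated 15 min at room temperature with compounds, then reaction started with substrate at 50 nM final. Fluorescence read kinetically at 0 and 10 min; buffer-only wells served as negative control.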
Pol beta inh: DNA polymerase beta (human) inhibition; Pol beta primer extension/strand displacement, fluorescence kinetic; hit rate 1.3% among 340,000; Potency, µM (doses to about 114 µM), for the others: top-dose activity change, negative = inhibition, hits mostly inhibitors; note: potency is the fitted concentration of half-maximal effect; % is set by controls: 0 for no effect and ±100 for the full control effect
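Preincubation: enzyme (10 nM) with compound, 15 min, RT. Reaction: substrate added to 50 nM final. Reads: 0 and 10 min. Analysis: normalized, Hill fit.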
FEN1 inh: inhibitors of human flap endonuclease 1 | Recombinant FEN1 flap cleavage, fluorescence, 15 min | P39748 | hit rate 0.35% among 390,000 | AID 588795 | Potency, µM (doses to about 114 µM), for the others: at the highest dose activity change, negative = inhibition, usual class: inhibitors; note: potency is the fitted concentration of half-maximal effect; % is set by controls: 0 for no effect and ±100 for the full control effect; nearly all actives have a fitted effect of over 65% in size
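Quantitative HTS format: each compound was titrated, incubated with 10 nM nuclease for 15 min at room temperature, then challenged with flap substrate at 50 nM final. Signal change over 15 min gave concentration–effect curves.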
Pol eta inh-1: DNA polymerase eta (human) inhibition. Q9Y253. recombinant Pol eta, fluorescent DNA replication assay. Potency, µM (series often up to 114 µM), for the others: at the top dose activity change, negative = inhibition, hits mostly inhibitors. hit rate 1.2% among 390,000. AID 588591; note: potency is the fitted concentration of half-maximal effect; % is set by controls: 0 for no effect and ±100 for the full control effect
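Fluorescent replication assay: 50 nM final substrate added after a 15 min room-temperature compound preincubation with 10 nM enzyme. Signal taken at 0 min and again at 10 min.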
WRN inhibitor: blocks human WRN helicase; WRN helicase unwinding, fluorescent forked duplex, kinetic; Potency, µM (top dose mostly 114 µM), without a hit: at the top dose activity change, negative = inhibition, hits mostly inhibitors; hit rate 0.46% among 360,000; note: potency is the fitted concentration of half-maximal effect; % is set by controls: 0 for no effect and ±100 for the full control effect; nearly all actives have a fitted effect of over 55% in size
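Kinetic fluorescence helicase assay: unwinding of a quenched forked DNA duplex (100 nM final) with 2 mM ATP final raises red fluorescence (525/598 nm). Compounds sat 15 min at room temperature with 20 nM WRN beforehand.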
Pol iota inh: DNA polymerase iota (human) inhibition; hit rate 1% among 390,000; AID 588590; Pol iota fluorescent replication assay, 10 min; Potency, µM (titrated, usually from 115 µM), inactives show at the top dose activity, negative = inhibition, usual class: inhibitors; Q9UNA4; note: potency is the fitted concentration of half-maximal effect
Target sequence (Q9UNA4 whole entry, looked up): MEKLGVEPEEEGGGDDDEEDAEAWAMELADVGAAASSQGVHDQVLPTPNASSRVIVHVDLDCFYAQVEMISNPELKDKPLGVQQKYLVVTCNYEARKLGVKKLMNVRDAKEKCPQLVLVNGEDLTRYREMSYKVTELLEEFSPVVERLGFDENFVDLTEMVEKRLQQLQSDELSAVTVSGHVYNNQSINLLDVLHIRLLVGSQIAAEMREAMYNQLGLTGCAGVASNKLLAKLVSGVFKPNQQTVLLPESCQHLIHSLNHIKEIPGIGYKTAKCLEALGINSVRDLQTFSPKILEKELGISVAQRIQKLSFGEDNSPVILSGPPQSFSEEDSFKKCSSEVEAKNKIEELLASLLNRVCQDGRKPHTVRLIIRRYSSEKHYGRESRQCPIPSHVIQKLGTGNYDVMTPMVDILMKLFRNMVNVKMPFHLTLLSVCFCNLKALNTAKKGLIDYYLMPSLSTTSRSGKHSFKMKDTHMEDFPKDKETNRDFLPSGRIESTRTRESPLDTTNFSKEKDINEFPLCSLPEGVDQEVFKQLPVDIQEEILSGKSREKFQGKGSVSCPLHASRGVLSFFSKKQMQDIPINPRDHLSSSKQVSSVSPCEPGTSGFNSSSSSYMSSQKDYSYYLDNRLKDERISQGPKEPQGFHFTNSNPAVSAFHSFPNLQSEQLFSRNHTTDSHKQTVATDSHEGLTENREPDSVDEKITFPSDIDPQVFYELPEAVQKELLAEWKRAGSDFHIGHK
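Pol iota at 10 nM preincubated 15 min with compounds at room temperature; reaction started with fluorescent substrate, 50 nM final. Fluorescence read kinetically at 0 and 10 min; buffer-only wells as negative control.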
GALK inh confirm: galactokinase (human) inhibition, confirmation. shares compounds with Pol eta inh-1. purified GALK, Kinase-Glo ATP depletion luminescence. Potency, µM (doses to about 115 µM), without a hit: at the highest dose activity, negative = inhibition, usual class: inhibitors. hit rate 70% among 150. AID 2015
GALK redox cs: generates H2O2 by redox cycling, flagging GALK artifacts; shares compounds with Pol eta inh-1; Phenol red-HRP H2O2 redox cycling, absorbance 600 nm; Potency, µM (top dose mostly 115 µM), for the others: at the highest dose activity change, negative = H2O2 signal, hits mostly inhibitors; hit rate 40% among 150
HEK293 tox: reduces HEK-293 cell viability in GALK counter-screen; hit rate 10% among 170; HEK-293 viability, ATP luminescence (CellTiter-Glo), 24/48 h; AID 2547; Potency, µM (top dose mostly 46.1 µM), for the others: at the top dose activity change, negative = cytotoxicity, most hits filed as inhibitors; shares compounds with Pol eta inh-1; note: potency is the fitted concentration of half-maximal effect; % is set by controls: 0 for no effect and ±100 for the full control effect
Pol kappa inh-2: Pol kappa (human) inhibition, cherry-pick confirmation; shares compounds with Pol eta inh-1; purified Pol-kappa, fluorescent strand-displacement substrate; Potency, µM, most hits filed as inhibitors; hit rate 76% among 920; note: potency is the fitted concentration of half-maximal effect
Pol eta inh-2: confirmation of human DNA polymerase eta inhibitors; shares compounds with Pol eta inh-1; Pol eta primer extension, TAMRA/BHQ fluorescence, 10 min; Potency, µM, hits mostly inhibitors; hit rate 64% among 2,600; note: potency is the fitted concentration of half-maximal effect
Numbers without * were called inactive; ? = inconclusive; . = no result given; [ ] = dose if it differs, or a comment. Calls come from the whole dose curve; as a rule, active = well fitted curve in the direction sought with a large enough effect; inconclusive = small, poorly fitted or top-dose-only effect, or another doubt; inactive = no such curve, though single readings can be large; an effect the other way counts as inactive or inconclusive.

SMILES | Pol kappa inh-1 | Pol beta inh | FEN1 inh | Pol eta inh-1 | WRN inhibitor | Pol iota inh | Pol eta inh-2 | others
Cc1cc2c(=O)n(Cc3ccco3)c(SCC(=O)NCc3ccco3)nc2s1 | ? | ? | -10% | ? | -27% | 35µM* | ?
CC(C)c1ccc(-c2noc(SCC(=O)N3CCCCC3)n2)cc1 | -15% | ? | 4% | -13% | . | 4% | .
CCc1oc(C(=O)O)cc1COC | -29% | 22µM* | 1% | 28µM* | -22%[57.1 µM] | ? | 30*
O=C(O)/C=C/c1ccc(-c2cccc(C(F)(F)F)c2)o1 | -2%[60.1 µM] | 12% | 16% | 19% | -4% | -1% | .
CC(=O)NS(=O)(=O)c1ccc(NC(=O)c2cc(-c3ccc(C)c(C)c3)nc3ccccc23)cc1 | -7% | 25µM* | -16% | 22µM* | ? | -22% | 76*
CCN(CC)c1ccc(NC(=O)CSc2ccsc2[N+](=O)[O-])c(C)c1 | ? | 25µM* | 2% | 45µM* | ? | ? | ? | Pol kappa inh-2=60*
CC(OC(=O)c1ccc(S(=O)(=O)NCc2ccco2)cc1)C(=O)Nc1ccc(Cl)cn1 (centres undefined) | -19% | ? | -6% | ? | -34% | ? | 67*
Cc1cccc(C)c1NC(=O)CC12CCCN1CCC2 | 6%[19.4 µM] | . | . | . | . | . | .
Cc1cccc(C=Nc2ccc3c(c2)oc2ccccc23)c1O | -5% | -7% | -3% | -17% | -6% | 14% | .
COc1cc2ccccc2cc1C(=O)NC(=S)Nc1ccc(C(=O)O)cc1 | -10% | -18% | ? | 50µM* | -13%[11.6 µM] | 0% | ?
O=c1[nH]c(Nc2ccccc2)cc2ccccc12 | -26% | 6% | ? | ? | -49%[57.1 µM] | 11µM* | . | GALK inh confirm=42µM*;GALK redox cs=21µM*;HEK293 tox=8%
Cc1noc(C)c1C(=O)N1CCC2(CCCN(C(=O)Nc3ccccc3)C2)CC1 | -5%[60.1 µM] | . | . | . | . | . | .
CCCCC1=CC2=CC(=O)C(C)(OC(=O)CC)C(=O)C2=CO1 (centres undefined) | ? | . | ? | 50µM* | -30% | 50µM* | ?
NCCCNc1ccc(Br)cn1 | -3% | . | -6% | . | . | -25% | .
Cc1cccc(-n2c(C)cc(C(=O)C(=O)Nc3nncs3)c2C)c1 | -5% | -1% | 17% | 50µM* | . | 46% | ? | Pol kappa inh-2=?
Cc1ccc(C)c(NC(=O)Cn2cnc3c(oc4ccccc43)c2=O)c1 | -3% | 35% | -3% | ? | -7% | 29% | . | Pol kappa inh-2=67*
Cc1ccc(C(c2ccc(C)o2)c2cccc([N+](=O)[O-])c2O)o1 | ? | ? | -19% | 18µM* | ? | ? | 85*
O=C(Cc1ccc(Cl)cc1)N/N=C/c1ccc(O)c(O)c1 | . | . | . | ? | -19% | . | .
Cc1nc(SCC(=O)O)c(C#N)c2c1CCCC2 | ? | 8.9µM* | -6% | 7.9µM* | 45µM* | 25µM* | 24*
S=c1[nH]nc(-c2cc(-c3ccco3)[nH]n2)n1-c1ccccc1Cl | ? | ? | ? | 32µM* | 50µM* | ? | ?
Cc1ccc(NC(=O)c2cc3c(s2)CCCC3)cc1 | -16% | 3% | 6% | -12% | -13% | 44% | .
Cc1ccc(S(=O)(=O)N2CCCCC2)cc1C(=O)Nc1cccnc1 | -42% | 32µM* | -2% | 18µM* | -3%[11.6 µM] | 50µM* | 76*
COc1ccc(C2=Nn3c(nnc3-c3ccccc3OC)SC2)cc1OC1CCOC1 (centres undefined) | 45µM* | . | 8% | -6% | . | 24% | . | Pol kappa inh-2=4.2*
Cc1ccc(O)c(NC(=O)c2noc3c2CCCC3)c1 | -4% | 0% | -7% | -12% | . | 6% | .
CNC1C(O)C(OC2C(NC(=O)C(O)CN)CC(N)C(OC3OC(CN)C(O)C(O)C3O)C2O)OCC1(C)O (centres undefined) | 0%[60.1 µM] | . | . | . | . | . | .
SMILES | Pol kappa inh-1 | Pol beta inh | FEN1 inh | Pol eta inh-1 | WRN inhibitor | Pol iota inh | Pol eta inh-2 | others
COc1cc2c(c(OC)c1OC)-c1c(cc3c(c1OC)OCO3)CC(C)C(C)(O)C2OC(=O)c1ccccc1 (centres undefined) | 10%[60.1 µM] | . | . | . | . | . | .
COc1cccc(NC(=O)CN(c2ccc([N+](=O)[O-])cc2)S(=O)(=O)c2ccccc2)c1 | 0% | -13% | -5% | -16% | -13%[57.1 µM] | 10% | .
COc1cc(O)c(CCO)c2c1C(=O)C[C@@H](C)O2 | -6% | -2% | -9% | 0% | -4% | 1% | .
Cc1ccc(C(=O)COC(=O)c2ccc(Cl)c(N)c2)s1 | -2% | . | -4% | -7% | ? | 0% | .
COc1ccc(NC(=O)/C(C#N)=C/c2ccc(-c3ccc(Cl)c(C(=O)O)c3)o2)cc1 | -26% | 0% | ? | 22µM* | -11%[11.6 µM] | ? | . | Pol kappa inh-2=?
N#Cc1cccc(C(c2nnnn2C2CCCC2)N2CCCCCC2)c1 (centres undefined) | -8% | 1% | -4% | 0% | -10% | -4% | .
N#Cc1ccc(CN2CCCC3(CCN(C(=O)c4csnn4)CC3)C2)cc1 | -9%[60.1 µM] | . | . | . | . | . | .
COc1cc(Cl)cc(C2NC(=O)NC(C)=C2C(C)=O)c1OCC(=O)O (centres undefined) | ? | 16µM* | -13% | 25µM* | -20%[57.1 µM] | ? | ?
Cc1cc(NC(=O)c2cc(-c3ccccn3)nc3c(Cl)cccc23)no1 | 0% | -26% | 3% | -22% | -31% | -5% | .
O=C(CCCN1C(=O)/C(=C\c2ccccc2)SC1=S)Nc1ccc(C(=O)O)cc1 | -18% | -15% | -1% | ? | -7% | ? | .
